The term AC50 denotes the midpoint of the concentration-response curve, whichever way the signal moves.

This is an account of results in PubChem BioAssay (EPA / NIEHS).

Assay [1] can be described thus: ATG_E_Box_CIS: Attagene CIS-FACTORIAL HepG2 Assay for human Enhancer Box (E-box) (AID 2282936). The note with it: HepG2 E-box cis-reporter transcription, actives raise or lower the signal. A digest of the protocol:
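DMSO served as negative control and baseline for bidirectional fitting. Human hepatoma HepG2 cells, transiently transfected with cis-reporter constructs, were dosed 24 h; reporter mRNA read by RT-PCR and capillary electrophoresis.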

Assay [2] can be described thus: ATG_M_61_CIS: Attagene CIS-FACTORIAL HepG2 Assay for M61 Transcription Factor (Internal Marker) (AID 2282937). To be noted: HepG2 Attagene CIS-FACTORIAL M61 internal marker reporter; actives raise or lower the signal. A digest of the protocol: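 This endpoint serves as an internal background control within a multiplexed HepG2 cis-reporter panel. Cells are exposed for 24 h; reporter mRNA is amplified, fluorescently labelled and sized by capillary electrophoresis, with DMSO as negative control.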

A short description of assay [3]: ATG_EGR_CIS: Attagene CIS-FACTORIAL HepG2 Assay for human Early Growth Response 1 (EGR1) (AID 2282938). The note with it: HepG2 Attagene CIS-FACTORIAL EGR reporter mRNA; actives raise or lower the signal. Put shortly:
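HepG2, transient MRTU transfection (cis promoters), 24 h compound. RNA → RT (oligo-dT) → PCR → 6-FAM labelling → HpaI cut → CE fluorescence. Bidirectional fit, DMSO baseline.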

The nature of assay [4]: ATG_M_19_CIS: Attagene CIS-FACTORIAL HepG2 Assay for M19 Transcription Factor (Internal Marker) (AID 2282939). The note with it: HepG2 Attagene CIS-FACTORIAL M19 internal marker reporter; actives raise or lower the signal. Put shortly: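 Signals come from fluorescence of labelled reporter-specific PCR fragments resolved by capillary electrophoresis, following 24 h treatment of HepG2 cells transfected with cis-promoter reporter units; activity was fitted in both directions relative to DMSO.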

Assay [5] can be described thus: ATG_ERE_CIS: Attagene CIS-FACTORIAL HepG2 Assay for Estrogen Response Element (ERE) (AID 2282940). To be noted: HepG2 ERE cis-reporter, Attagene RNA transcript; actives raise or lower the signal. Put shortly: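 Fluorescence of capillary-separated, FAM-labelled reporter cDNA fragments indicates reporter mRNA levels in HepG2 cells exposed to chemicals for 24 h. Transient transfection with cis-regulated units; data fitted in both directions against DMSO.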

Assay [6] in a line: ATG_Ets_CIS: Attagene CIS-FACTORIAL HepG2 Assay for human Erythroblast Transformation Specific (ETS) (AID 2282941). The note with it: HepG2 ETS cis-reporter transcription, actives raise or lower the signal. Put shortly: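 Steps: transfect HepG2 with multiple reporter units; treat compound 24 h; isolate RNA, DNase-treat, reverse-transcribe; PCR-amplify, label with 6-FAM, digest with HpaI; separate by capillary electrophoresis. Activity fitted both directions versus DMSO.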

The target in assay [7] is Hepatocyte nuclear factor 3-beta (Homo sapiens) (UniProt Q9Y261). Kind of assay: ATG_FoxA2_CIS: Attagene CIS-FACTORIAL HepG2 Assay for human Forkhead box A2 (FOXA2) (AID 2282942). To be noted: HepG2 cis-reporter transcription factor activity, 24 h; actives raise or lower the signal. A digest of the protocol: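 Cells: HepG2, transient multiplex reporter transfection. Exposure 24 h. Detection: reporter-specific RT-PCR, fluorescent labelling, restriction digest, capillary electrophoresis. Analysis: bidirectional curve fit, DMSO as negative control.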
Hepatocyte nuclear factor 3-beta (Homo sapiens), sequence (Q9Y261 whole entry, looked up): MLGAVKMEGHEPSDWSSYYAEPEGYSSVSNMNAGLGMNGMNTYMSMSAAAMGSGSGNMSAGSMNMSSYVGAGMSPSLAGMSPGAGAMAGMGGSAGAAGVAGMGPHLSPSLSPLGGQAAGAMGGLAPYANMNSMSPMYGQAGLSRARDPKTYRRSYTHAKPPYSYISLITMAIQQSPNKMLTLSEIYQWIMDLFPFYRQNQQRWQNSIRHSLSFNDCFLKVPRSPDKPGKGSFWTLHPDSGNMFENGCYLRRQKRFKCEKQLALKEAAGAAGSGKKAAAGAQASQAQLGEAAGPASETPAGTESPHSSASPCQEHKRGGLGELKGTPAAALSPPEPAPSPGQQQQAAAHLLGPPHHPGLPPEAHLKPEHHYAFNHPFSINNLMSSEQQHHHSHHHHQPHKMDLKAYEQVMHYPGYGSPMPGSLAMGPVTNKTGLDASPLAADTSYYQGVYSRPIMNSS

Assay [8] can be described thus: ATG_FoxO_CIS: Attagene CIS-FACTORIAL HepG2 Assay for human Forkhead box O (FoxO) (AID 2282943). The note with it: HepG2 Attagene cis-reporter, FoxO element, mRNA; actives raise or lower the signal. Put shortly: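 HepG2, transient MRTU transfection (cis element, endogenous TFs). Dose 24 h. TriZol RNA → oligo(dT) RT → PCR → 6-FAM primer extension → HpaI cut → CE. Gain/loss vs DMSO.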

Assay [9] in a line: ATG_GLI_CIS: Attagene CIS-FACTORIAL HepG2 Assay for human Zinc Finger Protein GLI1 (AID 2282945). The note with it: HepG2, Attagene cis-factorial reporter mRNA, GLI element; actives raise or lower the signal. Put shortly: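 Bidirectional curve fits relative to DMSO, using reporter mRNA levels from RT-PCR plus capillary electrophoresis. Cells were HepG2 transiently carrying cis-regulated reporter constructs, harvested 24 h after dosing.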

Assay [10] can be described thus: ATG_ISRE_CIS: Attagene CIS-FACTORIAL HepG2 Assay for human Interferon Regulatory Factor 1 (IRF1) binding to an Interferon-Stimulated Response Element (ISRE) (AID 2282948). The note with it: HepG2 ISRE cis-reporter (Attagene), mRNA transcription readout; actives raise or lower the signal. Put shortly:
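Transfected HepG2 (multiple reporter transcription units, cis elements) dosed 24 h. RNA → oligo(dT) RT → PCR → 6-FAM primer extension → HpaI → CE. DMSO = negative control/baseline.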

A short description of assay [11]: ATG_M_32_CIS: Attagene CIS-FACTORIAL HepG2 Assay for M32 Transcription Factor (Internal Marker) (AID 2282949).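 Further: background control marker of the multiplexed CIS panel rather than a real target.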 The note with it: HepG2 Attagene cis-factorial M32 reporter, mRNA; actives raise or lower the signal. Put shortly:
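Internal background marker read-out: RT-PCR/capillary electrophoresis fluorescence of reporter transcripts from transiently transfected HepG2 cells after 24 h chemical exposure. Activity fitted bidirectionally relative to DMSO negative control.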

Assay [12] in a line: ATG_M_06_CIS: Attagene CIS-FACTORIAL HepG2 Assay for M06 Transcription Factor (Internal Marker) (AID 2282950). The note with it: HepG2 Attagene CIS-FACTORIAL M06 internal marker reporter; actives raise or lower the signal. A digest of the protocol: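 HepG2 liver cells, 24 h exposure. Reporter transcripts from transfected cis-element constructs quantified by RT-PCR/capillary electrophoresis fluorescence. Bidirectional curve fit against DMSO.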

Assay [13] has as its target Hypoxia-inducible factor 1-alpha (Homo sapiens) (UniProt Q16665). Kind of assay: ATG_HIF1a_CIS: Attagene CIS-FACTORIAL HepG2 Assay for human Hypoxia Inducible Factor 1 (HIF1A) (AID 2282951). To be noted: HepG2 Attagene cis-factorial HIF1a reporter transcription; actives raise or lower the signal. Put shortly: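 HepG2, transient cis-reporter library, 24 h dosing. RNA → RT (oligo dT) → PCR → 6-FAM primer extension → HpaI → CE. Bidirectional curve fit vs DMSO.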

Assay [14] has as its target Hepatocyte nuclear factor 6 (Homo sapiens) (UniProt Q9UBC0). The assay can be described thus: ATG_HNF6_CIS: Attagene CIS-FACTORIAL HepG2 Assay for human Hepatocyte Nuclear Factor 6 (HNF6) (AID 2282952). To be noted: HepG2 Attagene cis-factorial HNF6 reporter transcription; actives raise or lower the signal. A digest of the protocol: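 Cells are HepG2 carrying transiently transfected cis-promoter reporter units. Treatment lasts 24 h, after which reporter transcripts are reverse-transcribed, amplified, FAM-labelled and sized by capillary electrophoresis. DMSO serves as baseline.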

For assay [15], the target named is Heat shock factor protein 1 (Homo sapiens) (UniProt Q00613). Kind of assay: ATG_HSE_CIS: Attagene CIS-FACTORIAL HepG2 Assay for human Heat Shock Transcription Factor 1 (HSE) (AID 2282953). The note with it: HepG2 HSE cis-reporter, Attagene RNA transcription; actives raise or lower the signal. Put shortly: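 Endogenous transcription factor activity captured via cis-promoter reporter units transfected into HepG2; treatment lasted 24 h. Fluorescence intensity of reporter fragments analysed with bidirectional curve fitting, DMSO baseline.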
Heat shock factor protein 1 (Homo sapiens), sequence (Q00613 whole entry, looked up, the tested form may be a part): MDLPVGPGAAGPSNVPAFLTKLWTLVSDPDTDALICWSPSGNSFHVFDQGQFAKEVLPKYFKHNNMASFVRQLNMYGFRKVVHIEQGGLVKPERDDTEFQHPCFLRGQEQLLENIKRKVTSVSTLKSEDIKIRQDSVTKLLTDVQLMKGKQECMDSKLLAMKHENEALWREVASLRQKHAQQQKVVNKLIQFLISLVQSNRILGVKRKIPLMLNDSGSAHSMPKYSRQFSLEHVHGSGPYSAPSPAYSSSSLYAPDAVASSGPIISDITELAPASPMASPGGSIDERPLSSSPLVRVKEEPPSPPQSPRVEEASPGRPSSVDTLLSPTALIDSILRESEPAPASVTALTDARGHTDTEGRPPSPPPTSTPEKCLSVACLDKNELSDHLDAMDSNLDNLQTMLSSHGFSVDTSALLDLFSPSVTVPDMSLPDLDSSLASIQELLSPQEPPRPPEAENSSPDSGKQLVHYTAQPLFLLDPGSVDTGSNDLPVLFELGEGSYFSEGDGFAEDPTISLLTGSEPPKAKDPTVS

Assay [16] is described as follows: ATG_MRE_CIS: Attagene CIS-FACTORIAL HepG2 Assay for human Metal Responsive Element (MRE) (AID 2282954). To be noted: HepG2 MRE cis-reporter transcription, Attagene multiplex; actives raise or lower the signal. Put shortly:
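After a 24 h chemical exposure, transiently transfected HepG2 cells yield RNA whose reporter sequences are amplified, FAM-labelled and sized by capillary electrophoresis. Curves are fitted bidirectionally relative to DMSO.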

A short description of assay [17]: ATG_PBREM_CIS: Attagene CIS-FACTORIAL HepG2 Assay for human Phenobarbital-responsive Enhancer Module (PBREM) (AID 2282955). To be noted: HepG2 PBREM cis-reporter, Attagene multiplexed transcription; actives raise or lower the signal. A digest of the protocol: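 HepG2, transient MRTU transfection, 24 h dosing; RNA → oligo(dT) RT → PCR → 6-FAM extension → HpaI → CE. Bidirectional fit vs DMSO.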

The nature of assay [18]: ATG_GATA_CIS: Attagene CIS-FACTORIAL HepG2 Assay for human GATA Binding Protein (AID 2282944). To be noted: HepG2 GATA cis-element reporter, Attagene multiplex mRNA; actives raise or lower the signal. Put shortly:
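After transfecting HepG2 cells with multiple cis-regulated reporter units, chemicals are dosed for 24 h; isolated RNA undergoes RT-PCR and fluorescent labeling before capillary electrophoresis, with activity expressed against DMSO.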

Assay [19] in a line: ATG_GRE_CIS: Attagene CIS-FACTORIAL HepG2 Assay for human Glucocorticoid Response Elements (GRE) (AID 2282947). The note with it: HepG2 GRE cis-reporter, Attagene multiplex mRNA; actives raise or lower the signal. A digest of the protocol:
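Assay uses human hepatoma HepG2 cells transfected with cis-promoter reporter units, exposed 24 h. mRNA from reporters detected by RT-PCR plus capillary electrophoresis; DMSO serves as negative control and baseline.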

The source made the active and inactive calls. How the source made its calls: active means hit-call score of the fitted dose curve at least 0.9, where 1 is the maximum; inactive means score below 0.9.

Hepatocyte nuclear factor 6 (Homo sapiens), sequence (Q9UBC0 whole entry, looked up): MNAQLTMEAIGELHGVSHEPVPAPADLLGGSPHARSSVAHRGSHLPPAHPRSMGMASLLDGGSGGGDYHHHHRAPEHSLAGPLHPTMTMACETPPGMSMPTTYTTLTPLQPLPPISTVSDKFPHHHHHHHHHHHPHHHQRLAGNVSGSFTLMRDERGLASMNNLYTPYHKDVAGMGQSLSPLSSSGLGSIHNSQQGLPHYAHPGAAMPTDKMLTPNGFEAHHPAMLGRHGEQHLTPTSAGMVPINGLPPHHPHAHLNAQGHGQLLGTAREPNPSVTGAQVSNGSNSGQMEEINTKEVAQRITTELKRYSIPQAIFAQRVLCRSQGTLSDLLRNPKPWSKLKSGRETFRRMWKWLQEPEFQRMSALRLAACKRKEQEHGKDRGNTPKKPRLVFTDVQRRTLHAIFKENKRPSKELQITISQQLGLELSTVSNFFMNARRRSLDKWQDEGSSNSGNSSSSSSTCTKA
Hypoxia-inducible factor 1-alpha (Homo sapiens), sequence (Q16665 whole entry, looked up): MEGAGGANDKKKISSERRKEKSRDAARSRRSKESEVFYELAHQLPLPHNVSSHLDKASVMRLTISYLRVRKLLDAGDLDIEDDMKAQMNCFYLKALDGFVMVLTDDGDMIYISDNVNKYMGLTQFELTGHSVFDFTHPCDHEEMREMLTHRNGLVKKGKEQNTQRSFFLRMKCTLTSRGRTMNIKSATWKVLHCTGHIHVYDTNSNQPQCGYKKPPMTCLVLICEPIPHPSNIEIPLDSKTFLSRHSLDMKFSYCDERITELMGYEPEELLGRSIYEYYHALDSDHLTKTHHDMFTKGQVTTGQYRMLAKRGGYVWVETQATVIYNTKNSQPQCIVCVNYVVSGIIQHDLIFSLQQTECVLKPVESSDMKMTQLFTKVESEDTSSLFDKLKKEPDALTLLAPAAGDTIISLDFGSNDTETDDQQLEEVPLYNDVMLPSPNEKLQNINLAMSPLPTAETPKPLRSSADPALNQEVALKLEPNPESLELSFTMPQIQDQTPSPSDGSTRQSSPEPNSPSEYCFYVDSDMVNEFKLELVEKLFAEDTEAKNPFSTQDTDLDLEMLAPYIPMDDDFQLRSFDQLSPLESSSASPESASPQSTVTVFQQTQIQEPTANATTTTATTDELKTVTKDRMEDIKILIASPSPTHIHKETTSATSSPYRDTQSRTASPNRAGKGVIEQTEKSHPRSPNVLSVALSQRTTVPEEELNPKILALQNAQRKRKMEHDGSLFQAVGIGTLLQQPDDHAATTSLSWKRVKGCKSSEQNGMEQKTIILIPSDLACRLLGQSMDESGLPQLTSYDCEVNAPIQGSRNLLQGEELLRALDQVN

As to `CC(C)=CCCC(C)C=O` (centres undefined), the result in [1], in assay [2], in assay [3], in [4], in assay [5] and in [6] was inactive. Further, the outcome in [7], in assay [8], in [9], in assay [10], in assay [11] and in assay [12] was inactive. Moreover, the result in assay [13], in assay [14], in assay [15], in assay [16] and in [17] was inactive.

`Nc1ccc2cc3ccccc3cc2c1`: the outcome in [1], in [2], in assay [3], in assay [4], in [6] and in assay [7] was inactive. Moreover, the molecule was classed as inactive in assay [8], in [18], in assay [9], in [19], in [10] and in [11]. In addition, the molecule was classed as inactive in assay [12], in [13], in assay [14], in assay [15], in assay [16] and in assay [17].

In the case of `CCCNC(=O)NS(=O)(=O)c1ccc(Cl)cc1`, the outcome in assay [1], in assay [2], in assay [3], in assay [4], in [5] and in assay [6] was inactive. In addition, the outcome in assay [7], in [8], in assay [9], in [19], in [10] and in assay [12] was inactive. The call in [13], in assay [14], in assay [15] and in [16] was inactive.

For `c1ccc2c(c1)ccc1ncccc12`, the result in assay [1], in [2], in [3], in assay [4], in assay [5] and in assay [6] was inactive. The outcome in assay [7], in assay [8], in assay [9], in assay [19], in assay [11] and in assay [12] was inactive. The call in assay [13], in assay [14], in [15], in [16] and in [17] was inactive. Besides, in assay [10], the AC50 is 150 µM (active).
